Assay in all cases: DAPPL (digital affinity profiling via proximity ligation, sequencing); 10 mM Tris-HCl pH 7.5, 50 mM NaCl, 1 mM DTT, 4% glycerol, room temperature, 30 min; GST-TFs on glutathione beads, 16-mer random dsDNA library, 0.1% formaldehyde crosslink after washing; high values mean tight binding
What all share (settings): protein: recombinant; tags: N-terminal GST; dsDNA, one strand shown

In assay [1] the target is T1, FLI1 (Homo sapiens, UniProt Q01543 1-452).
T1 sequence: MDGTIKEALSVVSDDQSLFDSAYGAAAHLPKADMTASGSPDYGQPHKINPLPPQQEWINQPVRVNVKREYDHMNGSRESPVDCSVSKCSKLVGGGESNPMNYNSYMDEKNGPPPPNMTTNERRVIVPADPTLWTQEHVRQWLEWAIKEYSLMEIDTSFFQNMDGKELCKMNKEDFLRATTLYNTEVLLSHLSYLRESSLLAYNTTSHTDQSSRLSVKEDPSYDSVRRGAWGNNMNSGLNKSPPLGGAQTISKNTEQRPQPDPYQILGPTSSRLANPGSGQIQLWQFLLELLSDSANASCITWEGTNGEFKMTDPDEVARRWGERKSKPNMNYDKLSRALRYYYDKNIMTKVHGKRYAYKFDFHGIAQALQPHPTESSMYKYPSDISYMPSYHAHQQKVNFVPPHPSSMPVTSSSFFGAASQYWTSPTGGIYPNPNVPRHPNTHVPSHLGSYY
In a few lines:
(§1)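 Human transcription factors fused to GST were expressed in yeast, captured on glutathione beads, given DNA barcodes and pooled with a GST-only negative control. Pools were incubated with 200 nmole of a 16-mer random double-stranded DNA library in Tris/NaCl/DTT/glycerol buffer at room temperature for 30 min. They were then washed, crosslinked with 0.1% formaldehyde, proximity-ligated (BsaI/T4 ligase, 1 h, 37 °C), PCR-amplified and sequenced on an Illumina NextSeq500. Binding signal is each 6-mer's read frequency for a factor divided by its frequency for the GST control.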

Assay [2] addresses T2, ELK1 (Homo sapiens, UniProt P19419 1-428).
T2 sequence: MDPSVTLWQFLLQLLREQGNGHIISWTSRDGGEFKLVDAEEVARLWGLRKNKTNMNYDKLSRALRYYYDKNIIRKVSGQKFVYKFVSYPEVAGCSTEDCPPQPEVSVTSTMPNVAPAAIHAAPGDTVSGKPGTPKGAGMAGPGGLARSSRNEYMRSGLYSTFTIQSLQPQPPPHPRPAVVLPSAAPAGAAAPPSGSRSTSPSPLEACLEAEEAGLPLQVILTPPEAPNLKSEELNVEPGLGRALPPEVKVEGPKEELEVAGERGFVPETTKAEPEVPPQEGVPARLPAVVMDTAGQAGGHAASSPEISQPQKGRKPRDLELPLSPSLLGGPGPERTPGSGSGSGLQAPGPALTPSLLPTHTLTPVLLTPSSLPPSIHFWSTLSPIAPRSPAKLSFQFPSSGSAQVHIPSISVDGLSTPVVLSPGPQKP
In a few lines: as §1

For assay [3], the target named is T3, GABPA (Homo sapiens, UniProt Q06546 1-454).
T3 sequence: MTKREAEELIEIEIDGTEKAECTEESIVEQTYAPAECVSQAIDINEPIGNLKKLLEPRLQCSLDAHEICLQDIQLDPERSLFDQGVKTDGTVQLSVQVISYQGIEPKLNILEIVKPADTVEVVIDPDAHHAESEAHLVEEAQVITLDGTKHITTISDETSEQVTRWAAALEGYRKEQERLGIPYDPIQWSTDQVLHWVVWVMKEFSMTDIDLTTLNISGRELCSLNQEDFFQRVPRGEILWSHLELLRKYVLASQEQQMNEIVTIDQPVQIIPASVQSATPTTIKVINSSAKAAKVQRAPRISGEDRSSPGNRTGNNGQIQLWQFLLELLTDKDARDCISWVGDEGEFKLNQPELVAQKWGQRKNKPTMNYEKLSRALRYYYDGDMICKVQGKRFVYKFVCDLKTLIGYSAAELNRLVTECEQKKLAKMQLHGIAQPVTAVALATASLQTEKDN
The procedure, abridged:
as §1

Assay [4] has as its target T4, ERG (Homo sapiens, UniProt P11308 1-479).
T4 sequence: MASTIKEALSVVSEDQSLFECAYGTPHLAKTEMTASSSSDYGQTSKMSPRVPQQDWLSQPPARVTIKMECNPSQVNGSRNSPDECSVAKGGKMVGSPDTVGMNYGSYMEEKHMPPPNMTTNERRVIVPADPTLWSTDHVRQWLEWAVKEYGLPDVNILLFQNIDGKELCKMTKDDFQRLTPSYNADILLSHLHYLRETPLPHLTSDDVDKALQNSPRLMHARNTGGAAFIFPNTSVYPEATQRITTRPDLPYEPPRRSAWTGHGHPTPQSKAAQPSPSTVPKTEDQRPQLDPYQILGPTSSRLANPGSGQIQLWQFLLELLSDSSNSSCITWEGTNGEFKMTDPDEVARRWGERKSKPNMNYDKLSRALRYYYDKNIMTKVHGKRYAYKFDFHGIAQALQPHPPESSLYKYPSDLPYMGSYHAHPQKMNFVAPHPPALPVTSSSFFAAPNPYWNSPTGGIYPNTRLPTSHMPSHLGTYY
The procedure, abridged:
as §1

Assay [5] has as its target ELF1 (Homo sapiens, UniProt P32519 1-619). In a few lines:
as §1

Assay [6] concerns the target T5, EHF (Homo sapiens, UniProt Q9NZC4 1-300).
T5 sequence: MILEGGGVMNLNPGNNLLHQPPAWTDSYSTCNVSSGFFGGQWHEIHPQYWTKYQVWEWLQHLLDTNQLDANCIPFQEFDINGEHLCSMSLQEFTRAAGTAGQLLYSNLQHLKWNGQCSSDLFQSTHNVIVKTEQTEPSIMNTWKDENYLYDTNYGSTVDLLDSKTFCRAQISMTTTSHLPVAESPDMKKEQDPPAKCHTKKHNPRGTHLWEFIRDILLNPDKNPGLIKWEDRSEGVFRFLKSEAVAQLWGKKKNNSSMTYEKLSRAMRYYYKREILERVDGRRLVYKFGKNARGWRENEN
In a few lines:
as §1

Assay [7] addresses T6, SPIC (Homo sapiens, UniProt Q8N5J4 1-248).
T6 sequence: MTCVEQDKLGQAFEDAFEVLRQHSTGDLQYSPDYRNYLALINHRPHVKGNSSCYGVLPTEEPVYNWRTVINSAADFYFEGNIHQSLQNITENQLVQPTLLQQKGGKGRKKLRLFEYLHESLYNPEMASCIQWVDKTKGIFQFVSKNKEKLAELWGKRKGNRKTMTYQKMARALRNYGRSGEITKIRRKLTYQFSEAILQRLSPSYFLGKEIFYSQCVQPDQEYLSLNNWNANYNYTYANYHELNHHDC
In a few lines:
as §1

The target of assay [8] is ELF4 (Homo sapiens, UniProt Q99607 1-663). In a few lines:
as §1

For assay [9], the target named is T7, ELK4 (Homo sapiens, UniProt P28324-2 1-405).
T7 sequence: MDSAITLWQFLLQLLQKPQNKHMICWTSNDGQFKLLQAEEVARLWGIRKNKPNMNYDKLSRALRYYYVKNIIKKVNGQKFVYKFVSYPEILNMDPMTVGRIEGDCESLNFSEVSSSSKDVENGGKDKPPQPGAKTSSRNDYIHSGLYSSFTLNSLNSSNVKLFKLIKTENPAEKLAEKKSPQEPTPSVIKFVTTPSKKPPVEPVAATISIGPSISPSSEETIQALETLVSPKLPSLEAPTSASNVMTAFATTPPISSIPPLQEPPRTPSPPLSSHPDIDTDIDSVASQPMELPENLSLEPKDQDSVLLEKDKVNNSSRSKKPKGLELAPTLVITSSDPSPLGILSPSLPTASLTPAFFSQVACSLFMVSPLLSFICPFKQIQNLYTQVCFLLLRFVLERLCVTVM
In a few lines: as §1

The target in assay [10] is ETV1 (Homo sapiens, UniProt P50549 1-477). The procedure, abridged:
as §1

Assay [11] has as its target ETV6 (Homo sapiens, UniProt P41212 1-452). The procedure, abridged: as §1

These results are taken from publication PMC7862700, “An all-to-all approach to the identification of sequence-specific readers for epigenetic DNA modifications on cytosine”.

Sequence of ETV1 (P50549 whole entry): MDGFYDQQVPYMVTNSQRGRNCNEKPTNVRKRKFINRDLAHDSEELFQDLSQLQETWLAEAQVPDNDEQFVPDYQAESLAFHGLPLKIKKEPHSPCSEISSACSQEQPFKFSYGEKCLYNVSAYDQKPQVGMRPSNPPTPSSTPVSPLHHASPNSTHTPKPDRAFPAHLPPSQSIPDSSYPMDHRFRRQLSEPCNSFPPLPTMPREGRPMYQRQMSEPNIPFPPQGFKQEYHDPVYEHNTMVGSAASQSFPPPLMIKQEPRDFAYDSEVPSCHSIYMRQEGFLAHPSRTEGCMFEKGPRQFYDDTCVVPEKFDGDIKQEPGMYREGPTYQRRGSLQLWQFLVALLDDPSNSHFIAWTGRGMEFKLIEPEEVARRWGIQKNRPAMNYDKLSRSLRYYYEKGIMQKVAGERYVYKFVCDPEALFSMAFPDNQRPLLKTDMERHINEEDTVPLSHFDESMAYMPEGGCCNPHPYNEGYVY
Sequence of ETV6 (P41212 whole entry): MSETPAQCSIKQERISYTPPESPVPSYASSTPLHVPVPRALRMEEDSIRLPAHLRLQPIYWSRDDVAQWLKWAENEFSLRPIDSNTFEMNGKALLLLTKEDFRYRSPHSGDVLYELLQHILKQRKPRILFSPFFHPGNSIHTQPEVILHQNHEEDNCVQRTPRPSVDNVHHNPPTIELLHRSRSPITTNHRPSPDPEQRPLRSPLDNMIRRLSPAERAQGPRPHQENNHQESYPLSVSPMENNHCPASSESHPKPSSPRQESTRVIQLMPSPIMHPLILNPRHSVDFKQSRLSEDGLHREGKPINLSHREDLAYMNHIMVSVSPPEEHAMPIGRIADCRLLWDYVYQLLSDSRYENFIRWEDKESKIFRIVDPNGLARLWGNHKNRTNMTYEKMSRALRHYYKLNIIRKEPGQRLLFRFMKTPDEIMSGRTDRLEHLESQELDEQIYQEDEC
Sequence of ELF1 (P32519 whole entry): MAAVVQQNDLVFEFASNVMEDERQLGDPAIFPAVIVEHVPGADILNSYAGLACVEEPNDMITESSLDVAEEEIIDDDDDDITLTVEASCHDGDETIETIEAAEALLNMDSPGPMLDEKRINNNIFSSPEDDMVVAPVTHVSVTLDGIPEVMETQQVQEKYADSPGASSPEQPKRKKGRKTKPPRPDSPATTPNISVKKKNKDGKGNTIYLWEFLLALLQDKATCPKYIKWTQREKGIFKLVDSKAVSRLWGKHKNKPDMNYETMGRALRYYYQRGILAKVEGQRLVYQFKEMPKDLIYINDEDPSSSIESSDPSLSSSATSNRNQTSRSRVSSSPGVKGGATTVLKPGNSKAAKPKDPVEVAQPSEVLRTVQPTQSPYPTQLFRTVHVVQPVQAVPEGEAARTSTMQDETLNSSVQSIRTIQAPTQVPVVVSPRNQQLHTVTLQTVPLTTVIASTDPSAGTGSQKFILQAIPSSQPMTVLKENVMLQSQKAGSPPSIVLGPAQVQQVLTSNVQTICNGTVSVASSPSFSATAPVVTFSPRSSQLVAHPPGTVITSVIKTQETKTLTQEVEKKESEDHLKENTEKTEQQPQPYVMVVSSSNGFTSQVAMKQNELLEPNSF
Sequence of ELF4 (Q99607 whole entry): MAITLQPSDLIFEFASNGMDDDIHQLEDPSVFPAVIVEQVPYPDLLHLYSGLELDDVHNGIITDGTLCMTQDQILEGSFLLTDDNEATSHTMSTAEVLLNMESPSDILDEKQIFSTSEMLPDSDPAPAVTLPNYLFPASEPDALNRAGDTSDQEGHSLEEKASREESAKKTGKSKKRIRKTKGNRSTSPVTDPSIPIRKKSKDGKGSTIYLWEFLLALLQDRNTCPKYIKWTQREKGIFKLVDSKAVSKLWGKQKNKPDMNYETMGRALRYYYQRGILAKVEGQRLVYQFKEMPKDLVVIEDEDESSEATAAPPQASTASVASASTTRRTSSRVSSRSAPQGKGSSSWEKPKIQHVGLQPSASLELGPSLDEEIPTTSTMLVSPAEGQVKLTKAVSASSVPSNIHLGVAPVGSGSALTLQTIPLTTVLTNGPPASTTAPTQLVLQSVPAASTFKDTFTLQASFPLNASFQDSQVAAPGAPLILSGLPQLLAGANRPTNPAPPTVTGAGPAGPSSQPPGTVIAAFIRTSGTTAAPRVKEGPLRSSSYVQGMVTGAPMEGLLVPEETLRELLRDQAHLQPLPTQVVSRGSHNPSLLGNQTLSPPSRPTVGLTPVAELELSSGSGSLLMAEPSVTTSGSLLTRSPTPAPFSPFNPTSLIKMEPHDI

Consider CGCAAC, for which the binding signal in [1] was 1.04 fold enrichment (6-mer frequency, TF over GST control); in assay [2] it was 1.08 fold enrichment (6-mer frequency, TF over GST control); in [3], 1.08 fold enrichment (6-mer frequency, TF over GST control); in assay [4], 1.03 fold enrichment (6-mer frequency, TF over GST control); in assay [5], 1.12 fold enrichment (6-mer frequency, TF over GST control); in [6], 1.01 fold enrichment (6-mer frequency, TF over GST control). The binding signal in assay [7] was 1.08 fold enrichment (6-mer frequency, TF over GST control); in assay [8], 1.06 fold enrichment (6-mer frequency, TF over GST control); in [9] it was 1 fold enrichment (6-mer frequency, TF over GST control); in [10], 1.03 fold enrichment (6-mer frequency, TF over GST control); in [11] it was 1.07 fold enrichment (6-mer frequency, TF over GST control).
